Assay results from PubChem BioAssay (NCI).
Compounds without any hit were thinned out: in the full panel of roughly 79,000, 15% have a hit. A number with no mark means an inactive call. The source made the active and inactive calls. Cut-off read from the data, not from the text of the source: active = growth inhibition above about 70%; inactive = the rest.

What was measured:
[1] = NCI Yeast Anticancer Drug Screen. Data for the rad50 strain (AID 155);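 note: 0% = growth of vehicle-only cultures of the same strain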; settings: S. cerevisiae rad50 strain growth inhibition, stronger effect = higher value
In short: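 Compounds were tested on a yeast strain with an engineered DNA damage repair alteration; the reported value is growth inhibition normalised to vehicle treatment.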

[2] = NCI Yeast Anticancer Drug Screen. Data for the mec2-1 strain (AID 157); settings: S. cerevisiae mec2-1 strain, stronger effect = higher value
In short: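 Vehicle-treated cultures served as reference for growth inhibition of compound-exposed mec2-1 yeast.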

[3] = NCI Yeast Anticancer Drug Screen. Data for the sgs1 mgt1 strain (AID 161);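 note: 0% = growth of cultures given vehicle only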; settings: S. cerevisiae sgs1 mgt1 strain, stronger effect = higher value
In short: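 Test agents were incubated with a DNA-repair-mutant yeast strain. Growth was then read and compared against vehicle-treated controls.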

[4] = NCI Yeast Anticancer Drug Screen. Data for the cln2 rad14 strain (AID 165);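 note: 0% = growth equal to vehicle treated cultures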; settings: S. cerevisiae cln2 rad14 strain, stronger effect = higher value
In short: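 Each compound was tested on cln2 rad14 yeast. Inhibition of growth was calculated against vehicle-exposed controls.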

[5] = NCI Yeast Anticancer Drug Screen. Data for the bub3 strain (AID 167); settings: S. cerevisiae bub3 mutant strain, stronger effect = higher value
In short: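 Growth of a checkpoint-deficient yeast mutant is measured after compound exposure. Values represent inhibition relative to vehicle.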

[6] = NCI Yeast Anticancer Drug Screen. Data for the mlh1 rad18 strain (AID 175); settings: S. cerevisiae mlh1 rad18 strain growth inhibition, stronger effect = higher value
In short: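 Vehicle-treated cultures served as the reference for growth inhibition in a yeast strain carrying DNA damage repair alterations exposed to each compound.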

[7] = at 5.0 µM (retest, dose inferred, filed as 0.5)
[8] = at 50.0 µM (retest, dose inferred, filed as 5.0)

SMILES	growth inhibition [1, 7]	growth inhibition [1, 8]	growth inhibition ([1]; at 50.0 µM)	growth inhibition [2, 7]	growth inhibition [2, 8]	growth inhibition ([2]; at 50.0 µM)	growth inhibition [3, 7]	growth inhibition [3, 8]	growth inhibition ([3]; at 50.0 µM)	growth inhibition [4, 7]	growth inhibition [4, 8]	growth inhibition ([4]; at 50.0 µM)	growth inhibition [5, 7]	growth inhibition [5, 8]	growth inhibition ([5]; at 50.0 µM)	growth inhibition [6, 7]	growth inhibition [6, 8]	growth inhibition ([6]; at 50.0 µM)
CC1CCCN(c2cc(N(C)C)c([N+](=O)[O-])cc2F)C1 (configuration not stated)	34%	47%	32.2%	35%	49%	11.7%	37%	59%	38.2%	34%	46%	51.5%	41%	86% (active)	71.8% (active)	45%	67%	37.5%
O=[N+]([O-])c1ccc(N/N=C/c2cccnc2)cc1	20%	49%	66.4%	-5%	6%	-12.1%	1%	26%	60.1%	3%	15%	-0.05%	3%	44%	29.4%	9%	26%	45.5%
Nc1cc(F)c(F)cc1Sc1cc(F)c(F)cc1N	39%	95% (active)	99.2% (active)	31%	99% (active)	99.2% (active)	52%	98% (active)	99.2% (active)	41%	98% (active)	89.9% (active)	29%	98% (active)	99.5% (active)	54%	97% (active)	99.2% (active)
CC(C)=CC[P+](CCCCCC[P+](CC=C(C)C)(c1ccccc1)c1ccccc1)(c1ccccc1)c1ccccc1	-4%	9%	31.6%	-1%	9%	40.8%	-3%	27%	59.5%	-5%	16%	4.75%	-3%	15%	48.3%	-1%	27%	89.2% (active)
CC(C)C(=O)/C=C/c1ccc(Cl)cc1Cl	-8%	46%	69.8%	-10%	48%	71.8% (active)	-16%	31%	69.6%	12%	36%	52.5%	-32%	54%	69.4%	-5%	48%	40.3%
Clc1ccc(CN2COc3c(cc(Cl)c4cccnc34)C2)cc1	4%	71% (active)	7.5%	1%	56%	63.3%	1%	99% (active)	16.5%	1%	99% (active)	98.8% (active)	-6%	55%	99.2% (active)	-7%	99% (active)	24.1%
Fc1ccc(NC(=S)SCc2ccc(Cl)c(Cl)c2)cc1	4%	92% (active)	98.1% (active)	3%	91% (active)	99% (active)	0%	97% (active)	98.8% (active)	-3%	92% (active)	98.3% (active)	3%	90% (active)	98.2% (active)	0%	94% (active)	98.8% (active)
COc1ccc(C2COc3cc(OC(C)=O)c(OC(C)=O)cc3C2)cc1 (configuration not stated)	-1%	93% (active)	96.1% (active)	2%	95% (active)	95.9% (active)	1%	93% (active)	95% (active)	4%	93% (active)	94.9% (active)	24%	96% (active)	97.1% (active)	-3%	94% (active)	96.6% (active)
Cc1ccc2nc(C[n+]3cccc4ccccc43)ccc2c1	96% (active)	99% (active)	88.8% (active)	95% (active)	100% (active)	81.1% (active)	88% (active)	99% (active)	99.4% (active)	92% (active)	98% (active)	99% (active)	96% (active)	99% (active)	99.7% (active)	96% (active)	99% (active)	99.5% (active)
